The full list was thinned out, with hits kept by preference.
LmPK inhibitor: blocks Leishmania mexicana pyruvate kinase activity; Q27686; purified LmPK, Kinase-Glo ATP luminescence, 1 h; Potency, µM (doses to about 57.5 µM), for inactives: top-dose activity change, negative = inhibition, hits mostly inhibitors; 290,000 compounds, 0.37% hits; also: potency is read from the fitted curve at half-maximal effect; % is scaled to controls: 0 for no effect and ±100 for the full control effect
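In 50 mM imidazole pH 7.2 with 7 mM MgCl2, LmPK (0.1 nM) turned over PEP (0.5 mM) and ADP (0.1 mM) for 1 h at room temperature. Luciferase read-out of ATP.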
Sm TGR block: blocks Schistosoma mansoni thioredoxin glutathione reductase | AID 485364 | 360,000 compounds, 3% hits | purified TGR, DTNB reduction, TNB absorbance 405 nm | Q962Y6 | Potency, µM (highest dose often 114 µM), without a hit: at the top dose activity change, negative = inhibition, actives largely listed as inhibitors; also: potency is read from the fitted curve at half-maximal effect; % is scaled to controls: 0 for no effect and ±100 for the full control effect; nearly all actives have a fitted effect of over 60% in size
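TGR 20 nM + NADPH 100 uM (dispensed conc.), cpd preinc 15 min RT; start with NADPH (500 uM addition) then DTNB (15 mM addition). Kinetic TNB absorbance, 405 nm filter. Four-parameter Hill fit across titration.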
Cycloheximide cs: affects cycloheximide protein synthesis inhibition readout, counter-screen; 300,000 compounds, 12% hits; cell reporter, cycloheximide protein synthesis inhibition counterscreen; max response, %; in the data active = max response mostly above about 13%, no sharp cut-off; inactive = mostly below about 14%; also: read at 38.3 µM for the half of the compounds with a filed dose; 0% is about no effect
FBPA Giardia inh: blocks Giardia fructose-bisphosphate aldolase activity | A8B2U2 | purified Giardia FBPA | Potency, µM (series often up to 59.6 µM), inactives show at the highest dose activity, negative = inhibition, actives largely listed as inhibitors | 290,000 compounds, 0.71% hits; also: potency is read from the fitted curve at half-maximal effect; % is scaled to controls: 0 for no effect and ±100 for the full control effect; nearly all actives have a fitted effect of over 55% in size
Target sequence (A8B2U2 whole entry, looked up): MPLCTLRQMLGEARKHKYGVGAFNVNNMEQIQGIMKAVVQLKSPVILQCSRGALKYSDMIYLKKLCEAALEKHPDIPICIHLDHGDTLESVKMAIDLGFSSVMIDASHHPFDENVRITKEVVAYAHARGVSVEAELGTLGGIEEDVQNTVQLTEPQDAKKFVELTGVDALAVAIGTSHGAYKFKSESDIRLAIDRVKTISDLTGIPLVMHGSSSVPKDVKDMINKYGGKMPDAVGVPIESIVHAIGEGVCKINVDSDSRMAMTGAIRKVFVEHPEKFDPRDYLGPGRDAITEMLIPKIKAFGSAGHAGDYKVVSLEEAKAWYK
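Giardia FBPA (40 nM reagent) was preincubated 10 min at RT with compound (up to 57.5 uM final), then substrate plus GAPDH/TPI/NAD/arsenate coupling system with diaphorase/resazurin was added; resorufin fluorescence (525/598 nm) was read after 20 min.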
Shiga toxin inh: inhibitors of Shiga toxin in Vero cells. Vero cells, Shiga toxin protein synthesis inhibition reporter. inhibition, % at 38.7 µM. 290,000 compounds, 9.2% hits. AID 2315; in the data active = inhibition mostly above about 28%, no sharp cut-off; inactive = mostly below about 43%; also: 0% is about no effect
TbPYK inhibitor: inhibitors of Trypanosoma brucei pyruvate kinase; TbPYK enzyme, Kinase-Glo Plus ATP luminescence, 45 min; Potency, µM (series often up to 76.8 µM), inactives show top-dose activity, negative = inhibition, hits mostly inhibitors; 410,000 compounds, 0.12% hits; also: potency is read from the fitted curve at half-maximal effect; % is scaled to controls: 0 for no effect and ±100 for the full control effect; nearly all actives have a fitted effect of over 50% in size
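Readout: single end-point luminescence (Kinase-Glo Plus, 10 min). Reaction conditions were TbPYK/substrate plus 130 uM ADP, 45 min at RT, pH 7.2 TEA buffer. No-enzyme wells served as controls, and data were normalized before concentration-response fitting.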
Numbers without * were called inactive; ? = inconclusive; nt = no result given; [ ] = remark or other dose. Unless noted, calls follow the shape of the dose curve; as a rule, active = well fitted curve in the direction sought with a large enough effect; inconclusive = small, poorly fitted or top-dose-only effect, or another doubt; inactive = no such curve, though single readings can be large; an effect the other way counts as inactive or inconclusive.

SMILES	LmPK inhibitor	Sm TGR block	Cycloheximide cs	FBPA Giardia inh	Shiga toxin inh	TbPYK inhibitor
COc1ccccc1C/C(N)=N/OC(=O)c1cccs1	0.0%	nt	18.3*	-0.3%	39.9	0.4%
COc1cc2cc(c1Cl)N(C)C(=O)CC(OC(=O)C(C)N(C)C(C)=O)C1(C)OC1C(C)C1CC(O)(NC(=O)O1)C(OC)C=CC=C(C)C2 (stereo not drawn)	nt	nt	nt	nt	nt	0.7%
COc1cc(/C=N/NC(=O)NC23CC4CC(CC(C4)C2)C3)ccc1O	1.1%	-1.1%	8.4	-4.7%	37.2*	0.6%
COC(=O)CN1C(=O)[C@H]2[C@@H](c3ccc(C)o3)N3C(=O)CN(Cc4ccccc4)C(=O)[C@@]3(Cc3ccccc3)[C@H]2C1=O	-1.7%	?	-0.9	3.5%	-5.0	-14.3%
CCc1ccc(NC(=O)c2ccc(CN3CC(=O)N4CCCCC4C3=O)cc2)cc1 (stereo not drawn)	nt	-0.7%	nt	nt	nt	-2.5%
CCOc1ccc(-c2c(C)nn3c(C)c(C(=O)NCc4ccc(Cl)cc4)cnc23)cc1OCC	nt	-7.9%	nt	nt	nt	-2.5%
COc1ccc(-c2nc(SCc3ccccc3)n(C(=O)c3ccco3)n2)cc1	-0.1%	-0.6%	26.1*	-6.6%	11.1	7.9%
O=C(NNS(=O)(=O)c1ccccc1F)c1ccccc1-n1cccc1	-6.1%	-16.3%	8.6	nt	13.1	-12.2%
CCOC(=O)c1[nH]c(C)c(C(=O)OCCOc2cccc(C)c2)c1C	-2.2%	7.8%	21.5*	0.3%	10.3	-9.4%
Cc1c(P(=S)(c2ccccc2)c2ccccc2)[n+]2ccccc2n1CCc1ccccc1	nt	nt	nt	nt	nt	3.8%
CCOC(=O)c1c(C)[nH]c(C(=O)NNC(=O)c2ccccc2)c1C	-0.6%	6.3%	30.7*	5.6%	88.8*	-4.7%
Fc1ccc(NC(=S)Nc2cccnc2)c(F)c1F	0.9%	14.1µM*	-1.7	-21.5%	19.5	-2.8%
CC(=O)Nc1cccc(C(=O)/C=C/c2ccc[nH]2)c1	-2.5%	-31.1%	26.4*	-5.8%	53.6*	-4.1%
O=C(OCn1nnc2ccccc2c1=O)c1ccc(F)c(S(=O)(=O)N2CCOCC2)c1	nt	nt	nt	nt	nt	-6.3%
O=C(NCc1cccc(F)c1)c1ccc2nc(CCc3ccccc3)oc2c1	nt	4.1%	nt	nt	nt	-3.3%
O=c1cc(-c2ccccc2)nc2cc(-c3ccc(F)cc3)[nH]n12	nt	-1.8%	nt	nt	nt	-12.1%
COc1ccc2c3c([nH]c2c1)C(C)NCC3 (stereo not drawn)	3.3%	11.2µM*	1.4	-3.5%	-12.7	1.9%
COc1cccc(C(=O)Nc2cccc(-c3cn4ccsc4n3)c2)c1OC	nt	1.0%	nt	nt	nt	-7.1%
Cc1c(Cl)cccc1NC(=O)c1cccc(OC(F)F)c1	-0.5%	-7.8%	36.5*	-24.1%	93.9*	-3.4%
O=C(O)CCc1ccc(-c2cccs2)o1	18.8%	0.708µM*	12.0	-13.1%	12.4	?
Cc1cccnc1NC(N)=S	-3.2%	6.8%	4.1	-0.8%	17.5	-14.0%
O=C(O)C[C@@H]1C(=O)O[C@@H]2C(COC(=O)c3cc(O)c(O)c(O)c3)O[C@@H](OC(=O)c3cc(O)c(O)c(O)c3)[C@@H](OC(=O)c3cc(O)c(O)c4c3[C@H]1[C@H](O)C(=O)O4)[C@H]2OC(=O)c1cc(O)c(O)c(O)c1 (stereo partly drawn)	7.1%	15.8µM*	-3.1	3.97µM*	-3.9	nt
CC(=O)C1=C(c2ccc(C)cc2)N(C(C)=O)n2c(nnc2-c2ccccc2)S1	nt	9.4%	nt	nt	nt	-1.7%
Cc1cc(N/N=C/c2ccccc2)nc(N)n1	-14.5%	-10.0%	19.7*	-6.5%	49.8*	3.3%
CC(C)CN1C(=O)NC(NC(=O)c2cccs2)(C(F)(F)F)C1=O (stereo not drawn)	-4.5%	7.2%	-2.5	1.7%	16.0	-15.8%
SMILES	LmPK inhibitor	Sm TGR block	Cycloheximide cs	FBPA Giardia inh	Shiga toxin inh	TbPYK inhibitor
CN(C)c1ccc(C(c2nnnn2C(C)(C)C)N2CCc3ccccc3C2)cc1 (stereo not drawn)	7.8%	11.2µM*	-1.6	14.7%	2.6	nt
O=C(c1cc2c(=O)oc3ccccc3c2s1)N1CCOCC1	-1.0%	0.0%	31.2*	-0.5%	-30.3	4.3%
COc1ccc2[nH]c3c(c2c1)CCNC3C1CC=C(C)CC1 (stereo not drawn)	-0.3%	-12.6%	-0.9	-11.7%	-3.6	-2.7%
Cc1cc(C)n2nc(N)c(N=Nc3cccc(Cl)c3)c2n1	-5.6%	9.9%	7.6	-11.7%	16.5	2.9%
C=CCn1c(Cc2cccs2)nnc1SCC(=O)c1ccc(F)cc1	1.6%	-34.9%	14.5*	2.6%	29.0	-26.6%
O=C(NCC(c1ccco1)S(=O)(=O)c1cccs1)c1ccccc1F (stereo not drawn)	nt	11.2µM*	nt	nt	nt	-2.0%
